Bioassay records as filed in PubChem.
In the library only some 4.1% were active in any assay of this set; here they are far more common.
Beta cell apopt: inhibitors of cytokine-induced beta cell apoptosis, primary screen, luminescence; INS-1E cytokine-induced death, ATP luminescence, 48 h; percent of positive-control rescue, neutral wells zero; protection from apoptosis, % (test concentration not listed); 0.8% of 300,000 active;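 active = Every replicate reaches about 75%, or at least half do and their mean reaches it too, limit read from the data; inconclusive = At least half of replicates reach the limit but their mean does not; inactive = Under half of replicates reach the limit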;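 note: 0% = cytokine-treated negative control wells and 100% = positive control rescue; higher means more ATP so stronger rescue from cytokine killing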
aSyn UTR inh: MLPCN primary screen, SNCA 5' untranslated region; 0.82% of 300,000 active; AID 1813, 2009; inhibition, % (tested at 7.5 µM); alpha-synuclein 5'UTR reporter, inhibitor activity; in the data active = inhibition above about 60%; inconclusive = no clear call, values can overlap the other calls;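 note: H4 neuroglioblastoma cells stably carrying SNCA 5'UTR luciferase fusion; 0% = DMSO wells and 100% = positive control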
A1 inh: caspase 3/7 activation in MEF A1-2A-BIM cells, primary screen, A1 inhibitor project, cell-based, luminescence, HTS; 0.066% of 330,000 active; caspase activation, % (concentration not given with the values); Caspase-Glo 3/7 luminescence, 3 h; percent of clofoctol response, vehicle zero; AID 2462, 2010;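 active = over half of replicate activation scores above 10%, or exactly half above 10 with the replicate mean above 10; inconclusive = replicate mean below 10 yet half the replicates above 10; inactive = over half of replicates below 10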
CSC inhib: cancer stem cell viability inhibitors, primary screen, luminescence | inhibition, % at 7.5 µM | cancer stem cell-like cells viability | 1.1% of 300,000 active; in the data active = inhibition above about 75%; inconclusive = no clear call, values can overlap the other calls; tested in HMLE shEcad cells
Mdm2 MdmX PPI: inhibitors of human Mdm2-MdmX association, primary screen, cell-based, luminescence, split luciferase, SaOS-2, uHTS | 3% of 330,000 active | inhibition, % at 8 µM | SaOS-2 split-luciferase Mdm2/MdmX complementation | Protein Mdm4 (Homo sapiens) + E3 ubiquitin-protein ligase Mdm2 (Homo sapiens), …;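 active = inhibition of at least 50% at 8 µM in the primary screen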
Target sequence (O15151 whole entry, looked up): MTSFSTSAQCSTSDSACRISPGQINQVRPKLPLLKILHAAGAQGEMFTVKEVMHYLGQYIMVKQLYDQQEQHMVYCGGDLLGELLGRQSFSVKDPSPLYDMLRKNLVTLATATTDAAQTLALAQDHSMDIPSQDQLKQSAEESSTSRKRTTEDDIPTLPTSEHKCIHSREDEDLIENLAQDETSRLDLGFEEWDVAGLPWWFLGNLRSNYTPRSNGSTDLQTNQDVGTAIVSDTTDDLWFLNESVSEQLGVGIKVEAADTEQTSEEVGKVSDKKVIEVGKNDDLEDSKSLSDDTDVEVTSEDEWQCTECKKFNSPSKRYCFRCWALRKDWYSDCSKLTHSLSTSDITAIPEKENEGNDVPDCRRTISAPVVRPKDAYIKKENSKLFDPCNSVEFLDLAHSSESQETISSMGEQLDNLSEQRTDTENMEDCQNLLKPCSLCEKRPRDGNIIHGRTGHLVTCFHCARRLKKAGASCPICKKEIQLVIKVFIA
Target sequence (Q00987 whole entry, looked up): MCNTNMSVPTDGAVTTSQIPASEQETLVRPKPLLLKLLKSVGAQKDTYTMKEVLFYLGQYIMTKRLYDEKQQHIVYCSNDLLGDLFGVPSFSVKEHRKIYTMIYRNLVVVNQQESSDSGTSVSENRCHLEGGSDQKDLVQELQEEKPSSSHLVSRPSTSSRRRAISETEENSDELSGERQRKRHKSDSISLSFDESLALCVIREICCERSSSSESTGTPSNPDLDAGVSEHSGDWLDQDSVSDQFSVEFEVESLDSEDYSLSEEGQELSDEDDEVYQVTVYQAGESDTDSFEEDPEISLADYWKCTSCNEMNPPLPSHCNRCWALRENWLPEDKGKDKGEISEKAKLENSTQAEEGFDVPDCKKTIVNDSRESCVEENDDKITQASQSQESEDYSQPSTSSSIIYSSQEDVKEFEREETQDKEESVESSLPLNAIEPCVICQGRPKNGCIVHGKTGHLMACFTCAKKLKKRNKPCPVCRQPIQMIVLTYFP
Mdm2 MdmX conf: Mdm2-MdmX complex disruptors, retested hits, confirmation, luminescence, single concentration. shares compounds with Mdm2 MdmX PPI. Mdm2-MdmX binding, luminescent assay. inhibition, % at 8 µM. 55% of 10,000 active; in the data active = inhibition above about 40%
FLuc counter: full-length luciferase signal inhibition, confirmation, counter-screen for Mdm2/MdmX interaction inhibitor project, cell-based, single concentration, SaOS-2; shares compounds with Mdm2 MdmX PPI; SaOS-2 full-length luciferase counterscreen, luminescence; inhibition, % at 8 µM; 77% of 6,200 active; AID 504607, 2011;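 active = mean inhibition at 8 µM reaching about 37%, which flags the compound as non-specific, limit read from the data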;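 note: p53-null SaOS-2 cells with luciferase driven by a doxycycline-inducible promoter; compound on cells about two nights before reading with doxycycline added after day one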
An asterisk follows results filed as active.

What do the screens show for `Cc1ccc(C(=O)N/C(=C\c2ccc(-c3ccc(Br)cc3)o2)C(=O)NCCCN(C)C)cc1`?
Beta cell apopt: 100.4*; aSyn UTR inh: inconclusive; A1 inh: -0.3; CSC inhib: inconclusive; Mdm2 MdmX PPI: 100.2*; Mdm2 MdmX conf: 99.2*; FLuc counter: 54.7*

Results for COC(=O)[C@]1(Cc2ccccc2)N[C@H](CN(C)S(=O)(=O)c2ccc(-c3ccccc3)cc2)[C@@H]2C(=O)N(C)C(=O)[C@@H]21 ?
Beta cell apopt: 5.3; A1 inh: 1.2; Mdm2 MdmX PPI: 32.9

What do the screens show for `Cn1nc(C(F)(F)F)c(-c2ccc(Br)cc2)c1NC(=O)Nc1ccc(F)cc1F`?
Beta cell apopt: 31.6; aSyn UTR inh: 16.4; A1 inh: 0.6; CSC inhib: 61.8; Mdm2 MdmX PPI: 90.7*; Mdm2 MdmX conf: 50.4*; FLuc counter: 39.4*

Results for CCCCCCc1cc2cc(S(=O)(=O)c3ccc(Cl)cc3)c(=O)oc2cc1O ?
Beta cell apopt: 1.8; aSyn UTR inh: -8.9; A1 inh: 0.3; CSC inhib: 86.9*; Mdm2 MdmX PPI: 75.2*; Mdm2 MdmX conf: 34.0

How did COc1ccc(C(=O)N/N=C(\C)c2ccccn2)cc1OC do in these assays?
Beta cell apopt: 98.4*; aSyn UTR inh: 43.0; A1 inh: -1.4; CSC inhib: 91.1*; Mdm2 MdmX PPI: 98.5*; Mdm2 MdmX conf: 14.8

What do the screens show for `S=C1SCN(Cc2cccnc2)CN1Cc1cccnc1`?
aSyn UTR inh: -86.4; A1 inh: 0.0; CSC inhib: 54.6; Mdm2 MdmX PPI: 78.6*; Mdm2 MdmX conf: 77.0*; FLuc counter: 55.6*

Results for Cc1cccc(NC(=O)C(C)Sc2nc3ccccc3c(=O)n2CCCN2CCOCC2)c1 (stereo not given) ?
Beta cell apopt: 4.6; A1 inh: -0.7; Mdm2 MdmX PPI: 88.6*; Mdm2 MdmX conf: 70.5*; FLuc counter: 51.4*

What do the screens show for `N/C(=N\OC(=O)c1ccccc1)c1ccccn1`?
Beta cell apopt: 13.5; aSyn UTR inh: 17.7; A1 inh: -8.2; CSC inhib: 8.4; Mdm2 MdmX PPI: 41.6

Results for N=c1ccn2c(n1)OC1C(O)C(CO)OC12 (stereo not given) ?
Beta cell apopt: 11.5; aSyn UTR inh: 111.7*; A1 inh: 0.5; CSC inhib: 9.7; Mdm2 MdmX PPI: 69.2*; Mdm2 MdmX conf: 72.1*; FLuc counter: 45.7*

How did C=CCn1c(=O)c2c(nc(-n3nc(C)cc3C)n2C)n(C)c1=O do in these assays?
Beta cell apopt: -0.8; aSyn UTR inh: -2.4; A1 inh: 0.9; CSC inhib: -11.9; Mdm2 MdmX PPI: 12.6

How did COc1ccc(OCC(O)Cn2c(=N)n(Cc3ccccc3)c3ccccc32)cc1 (stereo not given) do in these assays?
Beta cell apopt: 28.5; aSyn UTR inh: 2.0; A1 inh: 0.0; CSC inhib: 15.7; Mdm2 MdmX PPI: 53.7*; Mdm2 MdmX conf: 43.2*; FLuc counter: 65.3*

What do the screens show for `COc1ccc(C(=O)N/N=C/c2ccc3cccc(OCc4ccccc4)c3n2)cc1`?
Beta cell apopt: 10.3; aSyn UTR inh: -35.8; A1 inh: 1.0; CSC inhib: 41.2; Mdm2 MdmX PPI: 59.3*; Mdm2 MdmX conf: 16.0

What do the screens show for `Cc1c(C(=O)N2CCNCC2)oc2ccccc12`?
Beta cell apopt: -11.2; aSyn UTR inh: 13.5; A1 inh: 0.6; CSC inhib: -8.7; Mdm2 MdmX PPI: 7.3

What do the screens show for `Cc1cccc(Cn2c(O)c(N=NC(=S)Nc3ccccc3F)c3ccccc32)c1`?
Beta cell apopt: 40.5; aSyn UTR inh: inconclusive; A1 inh: -0.3; CSC inhib: -2.5; Mdm2 MdmX PPI: 62.7*; Mdm2 MdmX conf: 41.9*; FLuc counter: 54.4*

What do the screens show for `Cc1cc(C)nc(SCc2ccc(C(=O)N/N=C3\CCCC(=O)C3)cc2)n1`?
Beta cell apopt: -4.9; aSyn UTR inh: -16.7; A1 inh: -0.3; CSC inhib: 0.3; Mdm2 MdmX PPI: -1.9

How did CCCc1ccc(-c2cc(C(=O)NN3CCOCC3)c3ccccc3n2)cc1 do in these assays?
Beta cell apopt: 5.3; aSyn UTR inh: -93.0; A1 inh: -0.4; CSC inhib: -20.9; Mdm2 MdmX PPI: 5.1

Results for CC(=O)c1ccc(NS(=O)(=O)c2ccc(-c3cnc(C4CC4)o3)cc2)cc1 ?
aSyn UTR inh: -2.8; Mdm2 MdmX PPI: 17.5

How did COC(=O)C1=C(Nc2ccc(C)cc2)C=C(C)C(C(=O)OC)C1c1ccc(OC)cc1 (stereo not given) do in these assays?
Beta cell apopt: 19.0; aSyn UTR inh: 56.9; A1 inh: 1.3; CSC inhib: 67.5; Mdm2 MdmX PPI: 44.2

Results for Cc1ccc(S(=O)(=O)N2CCOCC2)cc1C(=O)OCC(=O)NC1CC1 ?
Beta cell apopt: -3.4; A1 inh: -0.5; Mdm2 MdmX PPI: 3.4

What do the screens show for `COc1cccc(C(=O)OCC(=O)Nc2cc(C)on2)c1OC`?
Beta cell apopt: -2.5; A1 inh: 1.3; CSC inhib: -16.4; Mdm2 MdmX PPI: 9.4

Results for O=c1c2ccccc2nc(CSc2nnnn2-c2ccccc2)n1-c1ccccc1Cl ?
Beta cell apopt: 16.8; aSyn UTR inh: 24.1; A1 inh: -0.3; CSC inhib: -14.6; Mdm2 MdmX PPI: 68.2*; Mdm2 MdmX conf: 43.2*; FLuc counter: 63.9*

What do the screens show for `CCOc1cc(/C=C2/NC(=S)NC2=O)ccc1OCc1ccc([N+](=O)[O-])cc1`?
Beta cell apopt: 41.4; aSyn UTR inh: 61.6*; A1 inh: 0.4; CSC inhib: 32.0; Mdm2 MdmX PPI: 59.9*; Mdm2 MdmX conf: 34.8

How did O=C(Nc1ccn(Cc2c(F)c(F)cc(F)c2F)n1)c1ccc(COc2ccccc2Cl)cc1 do in these assays?
Beta cell apopt: 0.2; aSyn UTR inh: -40.5; A1 inh: 1.2; CSC inhib: 13.7; Mdm2 MdmX PPI: 25.0

How did CCOC(=O)c1c(-c2ccccc2)csc1NC(=O)CCN1C(=O)c2ccccc2C1=O do in these assays?
Beta cell apopt: -7.9; aSyn UTR inh: 3.2; A1 inh: -0.1; CSC inhib: 55.5; Mdm2 MdmX PPI: 14.7
